AF4-AF9 inh: MLL-AF4/AF9 protein interaction inhibition | AlphaScreen, biotin-AF4 peptide binding to FLAG-AF9 | inhibition, % at 10 µM | actives 0.47% (n = 350,000) | AID 651704;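 active = every replicate reaching a set inhibition limit, whatever the replicate mean, cut at about 25% in these data; inconclusive = mean inhibition reaches that limit but some replicates miss it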;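 note: 0% = plate neutral control median and 100% = total signal loss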
RAD52 inh: inhibitors of human RAD52 DNA annealing; P43351; actives 0.46% (n = 360,000); recombinant RAD52 DNA annealing, FRET fluorescence; inhibition, % at 18.7 µM;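 active = every replicate showing at least 50% inhibition; inconclusive = mean inhibition at least 50% but not in every replicate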
Target sequence (P43351 whole entry, looked up): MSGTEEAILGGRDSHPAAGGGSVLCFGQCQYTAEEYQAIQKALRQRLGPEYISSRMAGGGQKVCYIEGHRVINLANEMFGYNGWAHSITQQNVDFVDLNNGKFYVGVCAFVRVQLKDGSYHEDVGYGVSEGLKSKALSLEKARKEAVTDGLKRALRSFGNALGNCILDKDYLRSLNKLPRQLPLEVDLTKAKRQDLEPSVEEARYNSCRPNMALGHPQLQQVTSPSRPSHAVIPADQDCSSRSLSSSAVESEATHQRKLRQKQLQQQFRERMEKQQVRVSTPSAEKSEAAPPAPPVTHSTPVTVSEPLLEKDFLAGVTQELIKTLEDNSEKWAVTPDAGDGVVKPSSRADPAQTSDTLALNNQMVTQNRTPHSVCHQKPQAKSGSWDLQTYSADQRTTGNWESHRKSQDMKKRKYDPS
DENV2 CPE: protects cells from dengue virus 2 cytopathic effect; CPE inhibition, % at 9.99 µM; actives 1.7% (n = 350,000); AID 651640; DENV2-infected cells, cytopathic effect rescue, plate reader; in the data active = CPE inhibition above about 20%, passing the limit was not always enough; inconclusive = no clear call, values can overlap the other calls; tested in BHK-21 cells;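 note: 0% = median of neutral control wells and 100% = median of positive control wells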
FGF22 binding: binders of recombinant human FGF22 by thermal shift; actives 1.5% (n = 340,000); Q9HCT0; AID 651658; activity (Tm shift, normalised), % at 9.99 µM; SYPRO orange fluorescence; percent of sucrose octasulfate shift, DMSO zero;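 active = mean Tm shift, scaled 0 neutral to 100 positive control, at about 1.3% or above, every replicate too, limit read from the data; inconclusive = no clear call, values can overlap the other calls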
Target sequence (Q9HCT0 whole entry, looked up): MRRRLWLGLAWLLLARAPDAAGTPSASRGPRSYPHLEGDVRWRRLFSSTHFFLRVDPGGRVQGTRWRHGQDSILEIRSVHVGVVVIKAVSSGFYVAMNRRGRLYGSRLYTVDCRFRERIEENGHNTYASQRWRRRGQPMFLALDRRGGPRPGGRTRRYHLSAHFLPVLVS
ERAP1 HTS inh: ERAP1 (human) enzyme inhibition | Q9NZ08 | recombinant ERAP1, Leu-AMC fluorescence, 60 min | inhibition, % at 10.7 µM | actives 0.15% (n = 340,000);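 active = mean replicate inhibition of at least 30%, or all replicates individually reaching that 30% level; inactive = mean below 30% and not every replicate reaching it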;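 note: 0% = neutral control wells and 100% = L-leucinethiol positive control wells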
An asterisk follows results filed as active; ? = inconclusive; · = no result shown. Shown are actives, neighbours in structure and some others; about 4% of the full set was active somewhere.

SMILES | AF4-AF9 inh | RAD52 inh | DENV2 CPE | FGF22 binding | ERAP1 HTS inh
O=C(c1ccncc1)N1CC(=O)N2[C@H](CO)[C@H](c3ccc(-c4ccccc4F)cc3)[C@H]2C1 | -3 | -19 | -7 | · | 3
CN(C)C(=O)C[C@@H]1CC[C@@H]2[C@H](COC[C@H](O)CN2C(=O)c2ccncc2)O1 | 8 | 70* | 1 | 0 | -3
COCC(=O)N1CC(=O)N2[C@H](CO)[C@H](c3ccc(C#Cc4cccc(OC)c4)cc3)[C@@H]2C1 | -1 | -13 | 40* | · | 1
COC(=O)C1=C(C)N(Cc2ccccc2)C(=NCC(C)C)N[C@H]1c1cccc(F)c1 | 1 | -4 | 25* | 0 | 5
COc1ccc(C)cc1Nc1n[n+](-c2ccccc2)c(-c2cc(OC)c(OC)cc2Br)s1 | 15 | 28 | -6 | 0 | -1
C[C@H]1CCCCO[C@@H](CN(C)Cc2ccncc2)[C@@H](C)CN([C@@H](C)CO)C(=O)c2cc(NC(=O)Nc3ccc(C(F)(F)F)cc3)ccc2O1 | 0 | 34 | -2 | -2 | 0
C[C@@H]1CCCCO[C@H](CN(C)C(=O)Cc2ccccc2)[C@H](C)CN([C@@H](C)CO)C(=O)c2cc(NS(=O)(=O)c3ccc(Cl)cc3)ccc2O1 | -3 | -8 | 6 | 0 | 4
CC(=O)N1CC2(C1)[C@H](c1ccccc1)[C@@H](CO)N2Cc1ccccc1 | -1 | -5 | 24* | 0 | -4
O=C(NCCc1c[nH]c2ccccc12)c1ccccc1 | 2 | -9 | -1 | 1 | 2
C[C@H](CO)N1C[C@H](C)[C@@H](CN(C)C(=O)Nc2ccc(F)cc2)Oc2ccc(NC(=O)Nc3ccc4c(c3)OCO4)cc2CC1=O | · | · | 9 | 0 | ·
C[C@@H]1CCCCO[C@@H](CN(C)C(=O)CCCN(C)C)[C@H](C)CN([C@@H](C)CO)C(=O)c2cc(NC(=O)Cc3ccccc3)ccc2O1 | -4 | 21 | -7 | 0 | 2
C[C@H]1CN([C@@H](C)CO)C(=O)c2cc(NS(=O)(=O)c3ccc(Cl)cc3)ccc2O[C@@H]1CN(C)S(=O)(=O)c1cccs1 | -2 | -30 | 39* | 0 | 0
CN(C)C(=O)c1ccc(-c2ccccc2[C@H]2[C@@H](C#N)N(C(=O)C3CCC3)[C@H]2CO)cc1 | -1 | -2 | 24* | 0 | -1
Cc1ccc(S(=O)(=O)N(C)C[C@@H]2OCCCC[C@H](C)Oc3ccc(NC(=O)Nc4ccc(C(F)(F)F)cc4)cc3C(=O)N([C@@H](C)CO)C[C@@H]2C)cc1 | 0 | -49 | -11 | 0 | 3
Cc1ccc(S(=O)(=O)Nc2ccc3c(c2)C(=O)N([C@@H](C)CO)C[C@@H](C)[C@H](CN(C)S(=O)(=O)c2c(C)noc2C)OCCCC[C@@H](C)O3)cc1 | 0 | -34 | 2 | -1 | -2
COc1cccc(NC(=O)Nc2ccc3c(c2)C(=O)N(C)C[C@@H](OC)[C@@H](C)CN(C)[C@H](C)CO3)c1 | 0 | 95* | 26* | 0 | 0
COc1cccc(N(CC(=O)NCC2CCCO2)C(=O)CNS(=O)(=O)c2ccccc2)c1 (centres undefined) | -1 | -2 | -3 | 44* | -3
COc1ccccc1NS(=O)(=O)c1cc(NC(=O)c2sc3cc(Cl)ccc3c2Cl)ccc1C | -8 | -7 | 6 | 44* | 1
COc1cccc(-n2c(C)cc(/C=C3/C(=N)N4C(=NC3=O)SN=C4S(C)(=O)=O)c2C)c1 | 1 | -168 | ? | 1.4* | 6
O=C(N/N=C/c1cc(Br)c(Br)s1)c1ccncc1 | 0 | 4 | ? | 44* | 1
C[C@@H]1CN([C@H](C)CO)C(=O)CCCn2cc(nn2)CO[C@@H]1CN(C)C | -1 | 14 | -2 | 0 | -2
C#CCOCCOCCOCCNc1nc(N2CCN(C(=O)[C@H](C(C)C)n3cc(CCO)nn3)CC2)nc(N2CCN(C(=O)[C@H](Cc3ccc(O)cc3)n3cc(CCO)nn3)CC2)n1 | · | -8 | 9 | 0 | 2
CCCNC(=O)N1CC2(C1)[C@@H](c1ccccc1)[C@@H](CO)N2Cc1ccccn1 | -3 | -17 | 2 | 0 | -3
Cc1noc(C)c1S(=O)(=O)Nc1ccc2c(c1)C(=O)N([C@H](C)CO)C[C@H](C)[C@@H](CN(C)CC1CCCCC1)OCCCC[C@H](C)O2 | -1 | 4 | -8 | 0 | -2
O=C(N[C@@H]1CC[C@H](CC(=O)N2CCc3ccccc3C2)O[C@@H]1CO)C1CCC1 | -14 | 2 | -7 | 0 | 1
SMILES | AF4-AF9 inh | RAD52 inh | DENV2 CPE | FGF22 binding | ERAP1 HTS inh
C[C@@H]1CN([C@H](C)CO)C(=O)c2cc(NS(=O)(=O)c3ccc(F)cc3)ccc2O[C@@H](C)CCCCO[C@@H]1CN(C)C(=O)CCCN(C)C | 1 | 3 | 18 | 0 | 0
COCCn1c(SCc2ccc(OC)c(F)c2)nnc1-c1ccncc1 | 1 | -3 | 2 | 0 | 2
CN(C)CCCN(C(=O)c1ccc(S(=O)(=O)N(C)Cc2ccccc2)cc1)c1nc2c(F)cccc2s1 | 11 | 29 | 15 | 0 | 5
O=C(C[C@H]1CC[C@H]2[C@@H](COC[C@H](O)CN2Cc2ccc(Oc3ccccc3)cc2)O1)N1CCc2ccccc2C1 | · | · | 5 | 0 | ·
Cn1ccc2c(N3c4ccccc4CCc4ccccc43)cc3c(c21)C1CCC3C1 (centres undefined) | 5 | -16 | 19 | 40 | 3
O=C(CS(=O)(=O)c1ccccc1)N1CCN(c2ccccc2)CC1 | 0 | -8 | 103* | · | -1
COc1ccc(CN(C)C[C@H]2OCCCC[C@@H](C)Oc3ccc(NC(=O)Nc4ccc5c(c4)OCO5)cc3C(=O)N([C@@H](C)CO)C[C@H]2C)cc1 | 32* | 22 | -23 | -2 | -3
C/C=C/c1ccc([C@H]2[C@@H](CO)N(CC3CCCC3)[C@H]2CNC(C)=O)cc1 | 0 | 14 | 5 | · | -1
COc1ccc(C2NC(Cc3ccccc3)(C(=O)O)C3C(=O)N(c4ccccc4OC)C(=O)C23)cc1 (centres undefined) | 0 | -7 | -6 | 43* | 3
CCc1nnc(NC(=O)c2cc([N+](=O)[O-])ccc2N2CCOCC2)s1 | -7 | -10 | -5 | 0 | -2
Cc1ccc(S(=O)(=O)Nc2ccc3c(c2)C(=O)N([C@H](C)CO)C[C@@H](C)[C@@H](CN(C)S(=O)(=O)c2cn(C)cn2)OCCCC[C@H](C)O3)cc1 | -3 | -46 | 34* | 0 | -3
CCCC#Cc1ccc2c(c1)O[C@H](CN(C)C(=O)c1ccccc1)[C@H](C)CN([C@H](C)CO)S2(=O)=O | 5 | 27 | -3 | 0 | 0
NC(=O)c1cc(Cl)cn(-c2ccccc2)c1=O | 50* | -2 | 82* | 0 | -2
COc1ccc(S(=O)(=O)N(C)C[C@H]2OCCCC[C@H](C)Oc3ccc(NC(=O)Nc4cccc5ccccc45)cc3C(=O)N([C@H](C)CO)C[C@H]2C)cc1 | -14 | -9 | 0 | 1.7* | -5
CCS(=O)(=O)N1CCC2(CC1)CN(C(=O)c1ccc(F)cc1)[C@@H](CO)c1c2c2ccc(OC)cc2n1C | 2 | 7 | 24* | 0 | -1
CCOc1ncccc1C(=O)Nc1nnc(C2CC2)s1 | -2 | -14 | 1 | 44* | -2
COc1cc(CN2CC3(CN(C)C3)c3c([nH]c4cc(OC)ccc34)[C@@H]2CO)cc(OC)c1 | 18 | 54* | 7 | 0 | 4
CCCN1C[C@@H](C)[C@@H](OC)CN(C)C(=O)c2cc(NS(=O)(=O)c3ccccc3)ccc2OC[C@H]1C | -2 | -1 | -3 | 0 | ·
COc1cccc(/C=C/C(=O)OCC(=O)NC2CC2)c1OC | 10 | -6 | -4 | 0 | 1
C[C@H]1CN([C@@H](C)CO)C(=O)Cc2cc(NS(=O)(=O)c3ccc(F)cc3)ccc2O[C@@H]1CN(C)Cc1ccc(C(=O)O)cc1 | -3 | -13 | -5 | 0 | 2
COc1ccccc1NC(=O)N[C@@H]1CC[C@H](CCNS(=O)(=O)c2ccc(C)cc2)O[C@H]1CO | -5 | 2 | -8 | · | -1
CCNC(=S)N(CCN(C)C)Cc1cc2cc(OCC)ccc2[nH]c1=O | -6 | -7 | 4 | 44* | -1
